# Screen size: about 320,000 compounds; about 22,000 (6.9%) were called active. Another 27% or so got no clear call; they are omitted. The entries come from a sample that favours actives as a whole. Unmarked numbers belong to inactive results. The call rests on the fitted dose curve; in most records, active means well fitted inhibition curve with a large enough effect; inconclusive means small, poorly fitted or top-dose-only effect, or another doubt; inactive means no such curve, though single readings can be large or run the other way.
# Assay: Primary qHTS for delayed death inhibitors of the malarial parasite plastid, 96 hour incubation
# Conditions: P. falciparum luciferase reporter growth; series mostly up to 28.7 µM; activity change, negative = inhibition: at the top concentration
# From the text: The goal of this screen is to discover new antimalarial compounds that act by inhibiting the development of the apicoplast in the malarial parasite Plasmodium falciparum. The biochemical processes that make this organelle essential for erythrocytic stage parasites are not well understood. However, antibiotics such as azithromycin and tetracycline, which target the apicoplast translational machinery, have a potent antimalarial effect.
# We have developed a cell-based assay that measures parasite growth based on the expression of an integrated copy of a firefly luciferase reporter. To detect small molecules that cause this "delayed death" phenotype, erythrocytes infected with the luciferase-expressing parasites were incubated with compounds for either one or two generations, corresponding to 48 and 96 hours, respectively. Compounds that inhibit parasite growth in the second generation, but not the first, should be enriched in antimalarials that target the apicoplast. Growth inhibition is detected by a decrease in luciferase activity.
# Assay Provider: David Fidock and Eric Ekland, Columbia University
# Keywords: NIH Roadmap, MLPCN, MLI, MLSMR, qHTS, NCGC, qHTS, malaria, luciferase, viability
# Four microliters of infected erythrocytes (2% hematocrit, 0.05% parasitemia final concentration) in culture medium were dispensed and the plates incubated for 96 hours at 37 C in 5% CO2. Two microliters of luciferase detection reagent was added and luminescence was detected by a ViewLux (PerkinElmer) reader.
# On the % scale 0 is the no-effect control and ±100 the full control effect; potency means the concentration at half of the fitted maximal effect.
SMILES,"activity change, negative = inhibition",Potency
O=C(CC1SC(N2CCCC2)=NC1=O)Nc1ccc(C(=O)NCCc2ccc(F)cc2)cc1 (stereo not drawn),–,10.4 µM (active)
Cc1ccc2[nH]c(=O)c(-c3nc4c(C)cccn4c3NCc3ccco3)cc2c1,10.9% [at 5.75 µM],–
C=CCn1c(=NC(=O)c2ccc(S(=O)(=O)N3CCCC3)cc2)sc2cc(NC(C)=O)ccc21,–,0.928 µM (active)
CC1CCCC(C)N1C(=O)CSc1nnnn1C1CCCC1 (stereo not drawn),-4.01%,–
CC(C)NC(=O)NNc1c(Cl)cncc1Cl,23%,–
Cc1ccc(-c2ncc(Cl)cc2-c2ccc(S(C)(=O)=O)cc2)cn1,–,13.5 µM (active)
Cc1ccsc1C(=O)N[C@@H](C)c1nnc2ccccn12,7.17%,–
O=S(=O)(c1ccc(Br)cc1)N1CCC(c2nc3ccccc3[nH]2)CC1,36.7%,–
Cc1ccc(COC(=O)CN2C(=O)NC3(CCCC3)C2=O)cc1,2.02%,–
Cc1onc(-c2ccccc2)c1C(=O)N=C(N)c1ccc(Cl)cc1,-3.39%,–
Nc1nc(SCC(=O)NCCN2CCOCC2)nc2sc3c(c12)CCC3,–,13.1 µM (active)
O=C(/C=C/c1ccc(Cl)c([N+](=O)[O-])c1)c1cccnc1,18.1%,–
CSc1ncc(C(=O)NCCCc2ccccc2)c(C)n1,22.5%,–
COCCCNC(=O)CN1C(=O)CSc2ccc(S(=O)(=O)N3CCOCC3)cc21,6.67%,–
CN(C(=O)COC(=O)c1nc(Cl)ccc1Cl)C1CCS(=O)(=O)C1 (stereo not drawn),23.1%,–
CC(C)(C)c1ccc(/C=C/C(=O)NCCCn2ccnc2)cc1,-22.8%,–
CC(OC(=O)/C=C/c1ccccc1)C(=O)NC1CCCCC1C (stereo not drawn),-13.5%,–
COc1cccc(/C=C/C(=O)OCC(=O)N2CCN(c3ccccc3)CC2)c1,-26.3%,–
Cc1cccc(C(=O)NCC(=O)OCC(=O)N(C)CC(=O)Nc2ccccc2Cl)c1,-24.1%,–
COc1ccc(S(=O)(=O)N2CCC(C(=O)N3CCc4ccccc4C3)CC2)cc1OC,–,8.28 µM (active)
Cc1cnc(NC(=O)CSc2c(Cl)cccc2Cl)s1,–,10.4 µM (active)
Cc1ccc(-c2nnc(Nc3ccc(C(=O)N(C)C)cc3)c3ccccc23)cc1S(N)(=O)=O,-0.164%,–
O=C(Nc1c(Cl)cccc1Cl)C1CCC1,–,10.4 µM (active)

SMILES,"activity change, negative = inhibition",Potency
O=C(NC1CCN(Cc2ccccc2)CC1)c1cc(Br)c(Br)[nH]1,–,11.7 µM (active)
O=C(O)c1ccc(N/N=C/c2cn(-c3ccccc3)nc2-c2cccs2)cc1,–,0.465 µM (active)
COc1ccc(N=C2SC(C(=O)Nc3ccc(F)cc3)CC(=O)N2C)cc1 (stereo not drawn),3.01%,–
CN1CCc2cc3c(cc2[C@H]1[C@@H]1OC(=O)c2c1ccc1c2OCO1)OCO3,14.9%,–
O=C(NC(=O)c1ccccc1)NC(=O)c1ccccc1,-27.2%,–
C=CCn1c(SCC(=O)NCCCO)nc2sc3c(c2c1=O)CCC3,44.6%,–
Cc1nc(COc2cccc(Cl)c2)sc1C(=O)/C=C/N(C)C,25.9%,–
COc1cc(NC(=O)C2=CC(c3ccc(C)cc3)=NS(=O)(=O)N2C)cc(OC)c1OC,-4.54%,–
Cc1ccc(CC2CC(=O)N(c3cc(C)ccc3C)C2=O)cc1 (stereo not drawn),-18.3%,–
O=C(c1cccnc1)N1CCN(S(=O)(=O)c2cccs2)CC1,9.61%,–
O=C(c1ccco1)N1CCN(C(=O)C2CC(c3ccc(Cl)c(Cl)c3)=NO2)CC1 (stereo not drawn),–,5.86 µM (active)
CCCn1c(C(O)c2ccc(OCC)cc2)nc2ccccc21 (stereo not drawn),69.5%,–
N#Cc1cccc(CSc2ncnc(N)n2)c1,2.96%,–
CCOC(=O)C1=C(C)NC(SC)=NC1c1ccccc1 (stereo not drawn),-21.1%,–
CCCCn1c(N)c(N(CCOC)C(=O)c2cccc(OCc3ccccc3)c2)c(=O)[nH]c1=O,-15.2%,–
O=C(NNC(=O)C1CCC1)c1ccccc1,11.8%,–
Cc1cc(=O)[nH]c(N/N=C/c2ccc3c(c2)OCCO3)n1,78.7%,–
COc1cccc(N2CC(NS(=O)(=O)c3cccs3)CC2=O)c1 (stereo not drawn),8.83%,–
CCOc1ccc(N(CC(=O)NCC2CCCO2)S(=O)(=O)c2ccc(C)cc2)cc1 (stereo not drawn),17.6%,–
CCN(CC)CCOC(=O)c1cc2cc(COC)ccc2o1,127%,–
O=C(NCc1ccco1)c1cccn2c(=O)c3c4c(sc3nc12)CCCC4,-0.317%,–
CSc1ncc(Cl)c(C(=O)Nc2cc(C)ccc2C)n1,-13%,–
O=C(COc1ccc2c3c(c(=O)oc2c1)CCC3)NC1CCCCC1,0%,–

SMILES,"activity change, negative = inhibition",Potency
Cc1cc(C)n2nc(SCC(=O)NC(=O)NCc3ccco3)nc2n1,2.98%,–
C=CCN1C(=O)c2ccc(C(=O)N3CCC(C(=O)OCC)CC3)cc2C1=O,61.5%,–
CCN1C(=O)/C(=C\N2CCN(c3cccc(Cl)c3)CC2)SC1=S,51.9%,–
COc1ccc(CCNCc2c(-c3ccccc3)n(C)c3ccccc23)cc1,–,10.4 µM (active)
Cc1ccc(S(=O)(=O)NNC(=O)/C=C/c2cccc(F)c2)cc1,1.02%,–
Cc1nnc(SCC(=O)Nc2ccc(S(=O)(=O)Nc3ccc(Cl)nn3)cc2)s1,-22.5%,–
COc1ccc(-c2oc3ncnc(NCCCO)c3c2-c2ccc(OC)cc2)cc1,–,2.08 µM (active)
CC1C(=O)N2CCCc3cc(S(=O)(=O)NCc4ccc(F)cc4)cc1c32 (stereo not drawn),-6.87%,–
CCOc1ccc2nc(Cl)c(C3CC(c4ccccc4)=NN3C(=O)c3cccs3)cc2c1 (stereo not drawn),–,8.28 µM (active)
COCCN1C=C2C(=O)C(C)(OC(=O)C3CCCC3)C(=O)C=C2C=C1c1ccsc1 (stereo not drawn),31%,–
Cc1ccc(S(=O)(=O)N(Cc2cccc([N+](=O)[O-])c2)C(=O)N2CCN(C)CC2)cc1,-2.96%,–
Cc1cccc(-c2noc(CCC(=O)NC3CCCC3)n2)c1,14.7%,–
Cc1ccc2c(c1)N(CC(=O)N1CCC(O)CC1)C(=O)CO2,20.6%,–
CCCCC/C=C/C1=CC(=O)C[C@H](c2ccc(Cl)cc2)C1,-8.55%,–
CCOC(=O)c1cccnc1NC(=O)c1ccncc1,18.8%,–
CC(=O)c1c(C)[nH]c(C(=O)OCC(=O)Nc2c(C)n(C)n(-c3ccccc3)c2=O)c1C,17.9%,–
COc1ccc(CN2CCN(Cc3ccc(OC)c(OC)c3OC)CC2)cc1,-5.74%,–
O=C(NCC1CCCO1)c1cc2c(s1)CCCC2 (stereo not drawn),282%,–
CN1CCC[C@@H]1CCO[C@](C)(c1ccccc1)c1ccc(Cl)cc1,–,15.1 µM (active)
CCNC(=O)c1cnn(-c2ccccc2)c1-c1ccccc1,-20%,–
O=C(Nc1c2c(nn1-c1ccccc1)CS(=O)(=O)C2)C1CCCC1,17.7%,–
CC1C(=O)N(Cc2ccccc2)c2ccccc2N1C(=O)c1ccccc1 (stereo not drawn),34.9%,–

# Reference: PubChem BioAssay AID504834 (National Center for Advancing Translational Sciences (NCATS), 2011)
